Holding throughout (test): PBM; 200 nM protein, PBS
Holding throughout (details): dsDNA, one strand shown

Assay [1] deals with T1, SIX6 (Homo sapiens, UniProt O95475 114-200, L143I).
T1 sequence: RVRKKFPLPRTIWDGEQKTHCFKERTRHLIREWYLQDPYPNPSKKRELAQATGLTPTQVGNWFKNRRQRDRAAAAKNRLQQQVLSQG

The target in assay [2] is T2, SIX6 (Homo sapiens, UniProt O95475 114-200, L143M).
T2 sequence: T1 sequence with I30M

Assay [3] addresses T3, SIX6 (Homo sapiens, UniProt O95475 114-200, L167V).
T3 sequence: T1 sequence with I30L, L54V

Assay [4] deals with HOXB6 (Homo sapiens, UniProt P17509 132-218, K202E).
Assay [5] concerns the target HOXB6 (Homo sapiens, UniProt P17509 132-218).
Assay [6] addresses MSX2 (Homo sapiens, UniProt P35548 130-214, R199I).
Assay [7] has as its target ALX1 (Homo sapiens, UniProt Q15699 118-204, L144V).
In assay [8] the target is ALX3 (Homo sapiens, UniProt O95076 139-225, N203Q).
The target in assay [9] is ALX1 (Homo sapiens, UniProt Q15699 118-204, L144R).
Assay [10] deals with MSX2 (Homo sapiens, UniProt P35548 130-214).
Assay [11] addresses ALX3 (Homo sapiens, UniProt O95076 139-225).
Assay [12] has as its target ALX3 (Homo sapiens, UniProt O95076 139-225, L168Q).
In assay [13] the target is ALX3 (Homo sapiens, UniProt O95076 139-225, L168V).
Assay [14] addresses MSX2 (Homo sapiens, UniProt P35548 130-214, F161Y).
In assay [15] the target is NKX3-2 (Homo sapiens, UniProt P78367 192-278, P234S).
Assay [16] addresses ALX1 (Homo sapiens, UniProt Q15699 118-204).
Assay [17] deals with ALX3 (Homo sapiens, UniProt O95076 139-225, N203S).
Assay [18] deals with NKX3-2 (Homo sapiens, UniProt P78367 192-278).
Assay [19] concerns the target HOXD13 (Homo sapiens, UniProt P35453 263-343, T313R).
Assay [20] deals with HOXD13 (Homo sapiens, UniProt P35453 263-343).
In assay [21] the target is HOXD13 (Homo sapiens, UniProt P35453 263-343, T313A).
Assay [22] addresses T4, NKX2-4 (Homo sapiens, UniProt Q9H2Z4 175-261).
T4 sequence: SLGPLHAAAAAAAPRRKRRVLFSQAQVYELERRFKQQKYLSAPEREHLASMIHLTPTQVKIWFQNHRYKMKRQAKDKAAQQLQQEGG

Assay [23] has as its target T5, NKX2-4 (Homo sapiens, UniProt Q9H2Z4 175-261, R246Q).
T5 sequence: T4 sequence with R72Q

The target of assay [24] is T6, SIX6 (Homo sapiens, UniProt O95475 114-200, T139Q).
T6 sequence: T1 sequence with T26Q, I30L

A further assay has as its target T7, PAX4 (Homo sapiens, UniProt O43316 9-242, F177Y).
T7 sequence: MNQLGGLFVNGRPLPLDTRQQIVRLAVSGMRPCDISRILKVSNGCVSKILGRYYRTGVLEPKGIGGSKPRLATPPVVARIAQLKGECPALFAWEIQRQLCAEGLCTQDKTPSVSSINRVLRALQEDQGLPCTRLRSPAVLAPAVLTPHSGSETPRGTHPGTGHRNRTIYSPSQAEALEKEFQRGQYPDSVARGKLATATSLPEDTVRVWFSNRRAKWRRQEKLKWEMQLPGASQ

Assay [25] has as its target PROP1 (Homo sapiens, UniProt O75360 56-141).
Assay [26] deals with PROP1 (Homo sapiens, UniProt O75360 56-141, R99H).
In a further assay the target is HOXC9 (Homo sapiens, UniProt P31274 178-260, R222W).
Assay [27] deals with PROP1 (Homo sapiens, UniProt O75360 56-141, F88S).
Assay [28] has as its target HOXA2 (Homo sapiens, UniProt O43364 129-215, R185T).
For assay [29], the target named is HOXA2 (Homo sapiens, UniProt O43364 129-215, R185K).
The target of assay [30] is HOXA2 (Homo sapiens, UniProt O43364 129-215, Y150S).
Assay [31] addresses HOXA2 (Homo sapiens, UniProt O43364 129-215).

Residue numbers refer to the chain shown, from its start.

HOXB6 (Homo sapiens, UniProt P17509 132-218, K202E), sequence (P17509 132-218 K202E): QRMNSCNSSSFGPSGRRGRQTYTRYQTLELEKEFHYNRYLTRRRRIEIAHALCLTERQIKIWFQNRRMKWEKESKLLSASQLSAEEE
HOXD13 (Homo sapiens, UniProt P35453 263-343), sequence (P35453 263-343): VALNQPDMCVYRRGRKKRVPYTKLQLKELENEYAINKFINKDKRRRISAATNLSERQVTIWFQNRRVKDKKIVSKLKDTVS
ALX1 (Homo sapiens, UniProt Q15699 118-204, L144R), sequence (Q15699 118-204 L144R): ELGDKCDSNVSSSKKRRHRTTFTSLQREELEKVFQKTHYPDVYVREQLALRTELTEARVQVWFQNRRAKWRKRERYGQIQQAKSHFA
HOXB6 (Homo sapiens, UniProt P17509 132-218), sequence (P17509 132-218): as the sequence (P17509 132-218 K202E) above, with E71K counted along it
HOXD13 (Homo sapiens, UniProt P35453 263-343, T313A), sequence (P35453 263-343 T313A): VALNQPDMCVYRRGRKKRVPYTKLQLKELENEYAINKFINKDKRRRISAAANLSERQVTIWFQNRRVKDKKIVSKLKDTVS
ALX1 (Homo sapiens, UniProt Q15699 118-204), sequence (Q15699 118-204): as the sequence (Q15699 118-204 L144R) above, with R27L counted along it
HOXD13 (Homo sapiens, UniProt P35453 263-343, T313R), sequence (P35453 263-343 T313R): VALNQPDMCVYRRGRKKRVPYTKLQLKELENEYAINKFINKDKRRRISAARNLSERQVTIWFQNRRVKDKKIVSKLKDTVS
ALX1 (Homo sapiens, UniProt Q15699 118-204, L144V), sequence (Q15699 118-204 L144V): as the sequence (Q15699 118-204 L144R) above, with R27V counted along it
MSX2 (Homo sapiens, UniProt P35548 130-214), sequence (P35548 130-214): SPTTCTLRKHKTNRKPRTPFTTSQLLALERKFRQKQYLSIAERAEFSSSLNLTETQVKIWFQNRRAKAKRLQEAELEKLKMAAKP
MSX2 (Homo sapiens, UniProt P35548 130-214, F161Y), sequence (P35548 130-214 F161Y): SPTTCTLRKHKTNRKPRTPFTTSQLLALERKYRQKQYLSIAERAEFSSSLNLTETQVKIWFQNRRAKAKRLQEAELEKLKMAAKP
ALX3 (Homo sapiens, UniProt O95076 139-225, N203Q), sequence (O95076 139-225 N203Q): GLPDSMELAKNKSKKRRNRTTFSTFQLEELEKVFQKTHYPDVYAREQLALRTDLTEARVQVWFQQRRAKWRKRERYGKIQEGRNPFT
ALX3 (Homo sapiens, UniProt O95076 139-225), sequence (O95076 139-225): as the sequence (O95076 139-225 N203Q) above, with Q65N counted along it
ALX3 (Homo sapiens, UniProt O95076 139-225, N203S), sequence (O95076 139-225 N203S): as the sequence (O95076 139-225 N203Q) above, with Q65S counted along it
ALX3 (Homo sapiens, UniProt O95076 139-225, L168V), sequence (O95076 139-225 L168V): as the sequence (O95076 139-225 N203Q) above, with L30V, Q65N counted along it
HOXA2 (Homo sapiens, UniProt O43364 129-215), sequence (O43364 129-215): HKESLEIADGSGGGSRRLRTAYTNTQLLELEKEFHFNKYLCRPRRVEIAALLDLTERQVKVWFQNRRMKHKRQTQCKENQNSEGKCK
HOXA2 (Homo sapiens, UniProt O43364 129-215, Y150S), sequence (O43364 129-215 Y150S): as the sequence (O43364 129-215) above, with Y22S counted along it
ALX3 (Homo sapiens, UniProt O95076 139-225, L168Q), sequence (O95076 139-225 L168Q): as the sequence (O95076 139-225 N203Q) above, with L30Q, Q65N counted along it
HOXA2 (Homo sapiens, UniProt O43364 129-215, R185T), sequence (O43364 129-215 R185T): as the sequence (O43364 129-215) above, with R57T counted along it
HOXA2 (Homo sapiens, UniProt O43364 129-215, R185K), sequence (O43364 129-215 R185K): as the sequence (O43364 129-215) above, with R57K counted along it
PROP1 (Homo sapiens, UniProt O75360 56-141), sequence (O75360 56-141): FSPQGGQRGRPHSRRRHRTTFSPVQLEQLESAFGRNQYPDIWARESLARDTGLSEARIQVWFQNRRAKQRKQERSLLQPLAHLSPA
PROP1 (Homo sapiens, UniProt O75360 56-141, F88S), sequence (O75360 56-141 F88S): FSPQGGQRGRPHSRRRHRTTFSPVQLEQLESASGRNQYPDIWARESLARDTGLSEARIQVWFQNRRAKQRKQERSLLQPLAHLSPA
HOXC9, sequence (P31274 178-260 R222W): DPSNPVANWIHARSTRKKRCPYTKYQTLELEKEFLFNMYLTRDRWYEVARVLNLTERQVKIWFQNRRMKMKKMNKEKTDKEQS
NKX3-2 (Homo sapiens, UniProt P78367 192-278), sequence (P78367 192-278): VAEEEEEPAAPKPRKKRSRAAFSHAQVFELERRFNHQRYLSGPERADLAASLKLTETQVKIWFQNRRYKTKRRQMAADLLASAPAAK
NKX3-2 (Homo sapiens, UniProt P78367 192-278, P234S), sequence (P78367 192-278 P234S): as the sequence (P78367 192-278) above, with P43S counted along it
MSX2 (Homo sapiens, UniProt P35548 130-214, R199I), sequence (P35548 130-214 R199I): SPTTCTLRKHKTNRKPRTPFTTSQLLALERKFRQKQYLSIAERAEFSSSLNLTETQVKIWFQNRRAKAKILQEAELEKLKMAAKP
PROP1 (Homo sapiens, UniProt O75360 56-141, R99H), sequence (O75360 56-141 R99H): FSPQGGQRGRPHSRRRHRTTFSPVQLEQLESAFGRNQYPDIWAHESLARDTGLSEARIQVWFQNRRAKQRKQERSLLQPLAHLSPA

With ATAATACC, the binding signal with SIX6 [1] was 10.4 upbm affinity estimate (log intensity, higher = more binding, comparable within an allelic series).

Turning to CGGATATC, the binding signal with SIX6 [2] is 10.9 upbm affinity estimate (log intensity, higher = more binding, comparable within an allelic series); with SIX6 [3], 10.8 upbm affinity estimate (log intensity, higher = more binding, comparable within an allelic series).

On to GCACGTGC, for which the binding signal in the assay with HOXB6 [4] is 9.35 upbm affinity estimate (log intensity, higher = more binding, comparable within an allelic series); with HOXB6 [5], 9.36 upbm affinity estimate (log intensity, higher = more binding, comparable within an allelic series).

With CGGATCCG, the binding signal is 9.01 upbm affinity estimate (log intensity, higher = more binding, comparable within an allelic series) in the assay with HOXB6 [4]; 9.47 upbm affinity estimate (log intensity, higher = more binding, comparable within an allelic series) with MSX2 [6]; 6.32 upbm affinity estimate (log intensity, higher = more binding, comparable within an allelic series) with ALX1 [7]; 7.82 upbm affinity estimate (log intensity, higher = more binding, comparable within an allelic series) with ALX3 [8]; 6.18 upbm affinity estimate (log intensity, higher = more binding, comparable within an allelic series) with ALX1 [9]; 9.48 upbm affinity estimate (log intensity, higher = more binding, comparable within an allelic series) with MSX2 [10]. For the same sequence, the binding signal in the assay with ALX3 [11] was 7.83 upbm affinity estimate (log intensity, higher = more binding, comparable within an allelic series); with ALX3 [12], 7.82 upbm affinity estimate (log intensity, higher = more binding, comparable within an allelic series); with ALX3 [13] it was 7.74 upbm affinity estimate (log intensity, higher = more binding, comparable within an allelic series); with MSX2 [14], 9.45 upbm affinity estimate (log intensity, higher = more binding, comparable within an allelic series); with NKX3-2 [15] it was 10.3 upbm affinity estimate (log intensity, higher = more binding, comparable within an allelic series); with ALX1 [16], 6.2 upbm affinity estimate (log intensity, higher = more binding, comparable within an allelic series). Besides, the binding signal in the assay with ALX3 [17] was 7.82 upbm affinity estimate (log intensity, higher = more binding, comparable within an allelic series); with HOXB6 [5] it was 8.86 upbm affinity estimate (log intensity, higher = more binding, comparable within an allelic series); in the assay with NKX3-2 [18], 10.3 upbm affinity estimate (log intensity, higher = more binding, comparable within an allelic series).

As for GGCCTCCC, the binding signal with HOXB6 [4] was 8.93 upbm affinity estimate (log intensity, higher = more binding, comparable within an allelic series); with HOXD13 [19], 9.37 upbm affinity estimate (log intensity, higher = more binding, comparable within an allelic series); with HOXD13 [20], 9.63 upbm affinity estimate (log intensity, higher = more binding, comparable within an allelic series); with HOXD13 [21] it was 9.7 upbm affinity estimate (log intensity, higher = more binding, comparable within an allelic series); with HOXB6 [5] it was 9.02 upbm affinity estimate (log intensity, higher = more binding, comparable within an allelic series).

Turning to AGTGCGTG, the binding signal with NKX2-4 [22] is 11.3 upbm affinity estimate (log intensity, higher = more binding, comparable within an allelic series).

As to ACTACTAG, the binding signal with NKX2-4 [22] was 11.1 upbm affinity estimate (log intensity, higher = more binding, comparable within an allelic series).

With AGTTCGAG, the binding signal in the assay with NKX2-4 [22] is 11.3 upbm affinity estimate (log intensity, higher = more binding, comparable within an allelic series); in the assay with NKX2-4 [23] it was 11.6 upbm affinity estimate (log intensity, higher = more binding, comparable within an allelic series).

ATAGATAC: the binding signal was 10.9 upbm affinity estimate (log intensity, higher = more binding, comparable within an allelic series) with SIX6 [2] and 11.1 upbm affinity estimate (log intensity, higher = more binding, comparable within an allelic series) with SIX6 [24].

For CTCGTGCC, the binding signal in the assay with HOXB6 [4] was 9.04 upbm affinity estimate (log intensity, higher = more binding, comparable within an allelic series); in the assay with ALX1 [7], 6.52 upbm affinity estimate (log intensity, higher = more binding, comparable within an allelic series); with ALX1 [9], 6.32 upbm affinity estimate (log intensity, higher = more binding, comparable within an allelic series); with ALX1 [16], 6.36 upbm affinity estimate (log intensity, higher = more binding, comparable within an allelic series); with HOXB6 [5] it was 8.84 upbm affinity estimate (log intensity, higher = more binding, comparable within an allelic series).

Take AGCGAGGG: the binding signal is 9.04 upbm affinity estimate (log intensity, higher = more binding, comparable within an allelic series) with HOXB6 [4] and 8.99 upbm affinity estimate (log intensity, higher = more binding, comparable within an allelic series) in the assay with HOXB6 [5].

For the sequence AATTTAAT, the binding signal in the assay with HOXB6 [4] is 9.98 upbm affinity estimate (log intensity, higher = more binding, comparable within an allelic series); with HOXD13 [19], 10.4 upbm affinity estimate (log intensity, higher = more binding, comparable within an allelic series); with HOXD13 [20] it was 11.5 upbm affinity estimate (log intensity, higher = more binding, comparable within an allelic series); with PAX4 it was 10.9 upbm affinity estimate (log intensity, higher = more binding, comparable within an allelic series); with PROP1 [25] it was 11.2 upbm affinity estimate (log intensity, higher = more binding, comparable within an allelic series); with PROP1 [26], 10.7 upbm affinity estimate (log intensity, higher = more binding, comparable within an allelic series). Moreover, the binding signal was 11.3 upbm affinity estimate (log intensity, higher = more binding, comparable within an allelic series) in the assay with HOXD13 [21]; 11.1 upbm affinity estimate (log intensity, higher = more binding, comparable within an allelic series) with HOXC9; 7.76 upbm affinity estimate (log intensity, higher = more binding, comparable within an allelic series) with PROP1 [27].

As to AGTGCAGA, the binding signal in the assay with NKX2-4 [22] was 11.4 upbm affinity estimate (log intensity, higher = more binding, comparable within an allelic series); with NKX2-4 [23], 11.7 upbm affinity estimate (log intensity, higher = more binding, comparable within an allelic series).

In the case of ATAAAAGC, the binding signal with HOXB6 [4] is 9.53 upbm affinity estimate (log intensity, higher = more binding, comparable within an allelic series); in the assay with MSX2 [10], 10.9 upbm affinity estimate (log intensity, higher = more binding, comparable within an allelic series); with MSX2 [14] it was 10.8 upbm affinity estimate (log intensity, higher = more binding, comparable within an allelic series); with HOXB6 [5] it was 10.3 upbm affinity estimate (log intensity, higher = more binding, comparable within an allelic series).

With GACCGAGC, the binding signal in the assay with HOXB6 [4] was 8.96 upbm affinity estimate (log intensity, higher = more binding, comparable within an allelic series); in the assay with ALX1 [7], 6.39 upbm affinity estimate (log intensity, higher = more binding, comparable within an allelic series); in the assay with ALX1 [9] it was 6.24 upbm affinity estimate (log intensity, higher = more binding, comparable within an allelic series); with ALX1 [16] it was 6.33 upbm affinity estimate (log intensity, higher = more binding, comparable within an allelic series); in the assay with HOXB6 [5], 8.92 upbm affinity estimate (log intensity, higher = more binding, comparable within an allelic series).

As for CACCCGGG, the binding signal was 9.01 upbm affinity estimate (log intensity, higher = more binding, comparable within an allelic series) with HOXB6 [4]; 7.01 upbm affinity estimate (log intensity, higher = more binding, comparable within an allelic series) with HOXA2 [28]; 10.3 upbm affinity estimate (log intensity, higher = more binding, comparable within an allelic series) with HOXA2 [29]; 10.5 upbm affinity estimate (log intensity, higher = more binding, comparable within an allelic series) with HOXA2 [30]; 7.11 upbm affinity estimate (log intensity, higher = more binding, comparable within an allelic series) in the assay with HOXA2 [31]; 8.87 upbm affinity estimate (log intensity, higher = more binding, comparable within an allelic series) with HOXB6 [5].

CCACGGGC: the binding signal in the assay with HOXB6 [4] was 9 upbm affinity estimate (log intensity, higher = more binding, comparable within an allelic series); in the assay with HOXD13 [19], 9.41 upbm affinity estimate (log intensity, higher = more binding, comparable within an allelic series); in the assay with HOXD13 [20] it was 9.46 upbm affinity estimate (log intensity, higher = more binding, comparable within an allelic series); with HOXD13 [21] it was 9.44 upbm affinity estimate (log intensity, higher = more binding, comparable within an allelic series); with HOXB6 [5], 9.06 upbm affinity estimate (log intensity, higher = more binding, comparable within an allelic series).

In the case of ATACATAC, in the assay with SIX6 [1], the binding signal is 10.4 upbm affinity estimate (log intensity, higher = more binding, comparable within an allelic series).
